# Results as given in the supplement of paper PMC11624193, “Coupling cellular drug-target engagement to downstream pharmacology with CeTEAM” (Nature Communications, 2024).
# Where a name gives a salt, the structure may show the parent alone. Values without a mark were called inactive.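 How the source made its calls: active = log2 fold change beyond 2 SD from the library mean after excluding viability outliers; inactive = within 2 SD.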
# Target: PARP1 L713F-nLuc biosensor (HCT116) (UniProt P09874)
# Assay: PARP1 L713F-nLuc/akaLuc ratio relative to DMSO control (biosensor stabilization) (fold change); higher = more PARP1 biosensor stabilization (target engagement / stabilizer), active = hit call of the paper
# Details: stock concentration (mM; final µM = stock mM x 1): 10; 24 h
# Chain of PARP1 L713F-nLuc biosensor (HCT116) (P09874 whole entry L713F, looked up): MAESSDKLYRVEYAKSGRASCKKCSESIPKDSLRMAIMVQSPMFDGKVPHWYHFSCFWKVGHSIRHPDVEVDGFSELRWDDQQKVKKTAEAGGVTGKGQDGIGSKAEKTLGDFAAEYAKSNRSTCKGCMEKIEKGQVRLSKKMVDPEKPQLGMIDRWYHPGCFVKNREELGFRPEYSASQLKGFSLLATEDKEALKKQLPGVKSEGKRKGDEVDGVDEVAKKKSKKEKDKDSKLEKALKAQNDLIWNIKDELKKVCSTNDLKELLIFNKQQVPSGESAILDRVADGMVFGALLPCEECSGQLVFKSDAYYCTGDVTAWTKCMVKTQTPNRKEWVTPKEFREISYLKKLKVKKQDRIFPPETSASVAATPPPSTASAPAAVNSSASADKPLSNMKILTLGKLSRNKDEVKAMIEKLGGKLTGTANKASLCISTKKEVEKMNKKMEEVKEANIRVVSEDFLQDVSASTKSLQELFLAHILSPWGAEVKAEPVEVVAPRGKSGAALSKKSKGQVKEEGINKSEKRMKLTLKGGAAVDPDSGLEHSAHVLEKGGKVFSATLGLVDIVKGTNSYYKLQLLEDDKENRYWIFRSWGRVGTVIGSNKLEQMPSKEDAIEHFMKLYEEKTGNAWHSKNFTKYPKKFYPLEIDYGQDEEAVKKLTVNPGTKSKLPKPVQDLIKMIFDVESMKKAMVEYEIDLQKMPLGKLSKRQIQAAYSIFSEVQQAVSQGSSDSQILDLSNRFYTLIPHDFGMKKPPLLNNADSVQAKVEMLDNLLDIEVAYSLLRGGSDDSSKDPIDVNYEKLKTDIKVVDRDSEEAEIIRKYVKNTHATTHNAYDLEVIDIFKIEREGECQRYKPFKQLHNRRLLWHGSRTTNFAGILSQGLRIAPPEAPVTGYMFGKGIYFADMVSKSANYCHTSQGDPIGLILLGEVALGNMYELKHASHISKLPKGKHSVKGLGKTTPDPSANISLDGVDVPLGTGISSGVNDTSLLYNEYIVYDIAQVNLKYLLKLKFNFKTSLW
row,SMILES,PARP1 L713F-nLuc/akaLuc ratio
1,CC[C@@H](C(=O)[C@@H](C)[C@@H](O)[C@H](C)[C@@H]1O[C@@H]([C@@H](CC)C(=O)O)CC[C@@H]1C)[C@H]1O[C@]2(C=C[C@@H](O)[C@]3(CC[C@@](C)([C@H]4CC[C@](O)(CC)[C@H](C)O4)O3)O2)[C@H](C)C[C@@H]1C [Salinomycin (from Streptomyces albus)],0.553
2,Cn1cc(C2=C(c3cn(C4CCN(Cc5ccccn5)CC4)c4ccccc34)C(=O)NC2=O)c2ccccc21,1.12
3,CC[C@@H](C(N)=O)N1CCCC1=O [Levetiracetam],1.19
4,c1ccc([C@@H]2C[C@H]2NC2CCNCC2)cc1 [GSK-LSD1 (dihydrochloride)],0.955
5,C/C=C(/C)C(=O)O[C@H]1[C@@H]2[C@H](C)C(=O)O[C@@H]2C[C@@H](C)[C@@H]2C=CC(=O)[C@]21C [Brevilin A],1.47
6,COc1ccc2c(c[n+](C)c3c4cc5c(cc4ccc23)OCO5)c1OC [Chelerythrine (chloride)],0.843
7,COCC1(CO)C(=O)C2CCN1CC2 (stereo not drawn),1.09
8,O=C(O)CNC(=O)c1c(O)c2ccccc2n(Cc2ccccc2)c1=O,1.76
9,CN(C)NC(=O)CCC(=O)O [Daminozide],0.786
10,c1cncc(C2Nc3ccccc3-n3cccc32)c1 (stereo not drawn),0.887
11,O=C(NO)c1cnc(NC2(c3cccc(F)c3)CCCCC2)nc1,0.756
12,CC(C)=CCCC1=CC(=O)c2c(O)ccc(O)c2C1=O [Deoxyshikonin],0.834
13,N[C@@H](CNC(=O)C(=O)O)C(=O)O [Dencichine],1.45
14,COc1cc(C(=O)N2CC[C@@H](O)[C@@H](N)C2)cc2nc(-c3cc4ccccc4n3CC3CC3)n(C)c12 [GSK484 (hydrochloride)],1.09
15,O=C(O)CNC(=O)C1C(=O)N(C2CCCCC2)C(=O)N(C2CCCCC2)C1=O [Daprodustat],0.831
16,C=C1C[C@@H]2[C@H](CC[C@]3(C)C(=O)CC[C@@H]23)[C@@]2(C)C=CC(=O)C=C12 [Exemestane],1
17,Clc1ccc2c(N3CCNCC3)ccnc2c1 [7-Chloro-4-(piperazin-1-yl)quinoline],0.933

row,SMILES,PARP1 L713F-nLuc/akaLuc ratio
1,CCN1CCN(C(=O)Cc2ccc(Nc3ncc(F)c(Nc4ccc(C(=O)Nc5ccccc5Cl)cc4)n3)cc2)CC1,1.15
2,NCCCNCCSP(=O)(O)O [Amifostine],1.22
3,Cc1cc(O)cc(C)c1C=C1C(=O)N(Cc2ccccc2)C(=O)N(Cc2ccccc2)C1=O,1.52
4,CC(O)(CS(=O)(=O)c1ccc(F)cc1)C(=O)Nc1ccc(C#N)c(C(F)(F)F)c1 (stereo not drawn) [Bicalutamide],0.786
5,COc1ccc2c(c1)C(c1ccc(Cl)cc1)=N[C@@H](CC(=O)O)c1nnc(C)n1-2 [I-BET762 carboxylic acid],0.834
6,CC[C@@]1(O)C(=O)OCc2c1cc1n(c2=O)Cc2cc3ccccc3nc2-1 [Camptothecin],0.495
7,COc1c2c3c4c(c(OC)c(=O)c5c(O)cc(OC)c(c6c(OC)cc(O)c(c1=O)c63)c54)[C@@H](C(C)=O)[C@@](C)(O)C2 [Hypocrellin A],0.849
8,CCC1(c2ccc(N)cc2)CCC(=O)NC1=O (stereo not drawn) [Aminoglutethimide],0.862
9,C[C@H](CCC(=O)O)C[C@H](C)C[C@H](C)C(=O)/C=C(\O)[C@H](C)C[C@H](C)C/C=C/[C@@H](C)[C@@H](O)[C@@H](C)[C@@H](O)C[C@@H]1CC[C@@](C)([C@H]2CC[C@@](C)([C@@H](C)O)O2)O1 [Ionomycin (calcium)],0.727
10,Cn1cc(C2=C(c3cn(C4CCN(Cc5ccccn5)CC4)c4ccccc34)C(=O)NC2=O)c2ccccc21 [Enzastaurin],0.72
11,CC(=O)O[C@H]1[C@H]2[C@@H](OC(=O)Cc3ccccc3)[C@@H](C)C[C@]2(OC(C)=O)C(=O)/C(C)=C/[C@@H]2[C@H](CC[C@@]13CO3)C2(C)C [Euphorbiasteroid],0.646
12,CCc1c(C(=O)C(N)=O)c2c(OCC(=O)O)cccc2n1Cc1ccccc1,0.845
13,"CCCC(=O)O[C@@H]1[C@@H](C)[C@@]2(O)[C@@H](C=C(CO)C[C@]3(O)C(=O)C(C)=C[C@@H]23)[C@@H]2C(C)(C)[C@]12OC(=O)CCC [Phorbol 12,13-dibutyrate]",1.36
14,C[C@@H]1C(=O)O[C@H]2[C@H](O)[C@@]34O[C@@H]5OC(=O)[C@H](O)[C@@]56[C@H](C(C)(C)C)[C@H](O)C(OC3=O)[C@]64[C@@]12O (stereo partly drawn) [Ginkgolide C],0.961
15,O=C(NO)c1cnc(NC2(c3ccccc3)CCC(F)(F)CC2)nc1,5.69 (active)
16,COc1cc(C)[nH]c(=O)c1CNC(=O)c1c(C)n([C@H](C)C2CCOCC2)c2ccccc12,0.857
